In PubChem BioAssay AID686979 (National Center for Advancing Translational Sciences (NCATS), 2013):
Where “and” joins values, the source holds several entries; their conditions need not be identical. Equal entries are not always repeated. Screen size: about 420,000 compounds; about 50,000 (12%) were called active. Another 26% or so got no clear call; they are omitted. Calls follow the shape of the dose curve; as a rule, active = well fitted inhibition curve with a large enough effect; inconclusive = small, poorly fitted or top-dose-only effect; inactive = flat fitted curve, though single readings scatter. Only a selection was taken, and actives are over-represented in it overall. Some compounds were tested as several samples or in several runs, with calls that do not always agree. Where a SMILES comes first, the peptide text is derived from it. [ ]: non-standard residue; d: D form. The star is where a group is joined. PhAc = O=C(Cc1ccccc1)*

Experiment: qHTS for Inhibitors of human tyrosyl-DNA phosphodiesterase 1 (TDP1): qHTS in cells in presence of CPT; also: nearly all actives have a fitted effect of over 55% in size
Settings: chicken DT40 Tdp1-/-;hTDP1 cells + 20 nM CPT, ATP luminescence, 48 h; series mostly up to 46.2 µM; activity change, negative = growth inhibition: at the top concentration
Procedure, shortened: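 Chicken DT40 Tdp1-/- cells complemented with human TDP1, 400 cells/well, exposed to compounds plus 20 nM camptothecin for at least 48 h at 37 C; viability read as ATP content by CellTiter-Glo luminescence.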
% is scaled to controls: 0 for no effect and ±100 for the full control effect; potency is read from the fitted curve at half-maximal effect.

Compound	activity change, negative = growth inhibition	Potency
CCOc1ccc(S(=O)(=O)N2CCC(C(=O)NCC(=O)Nc3cccc(Cl)c3C)CC2)cc1	-15.3% (inactive)	–
COCCNC(=O)c1snc2ccc(Cl)cc12	-8.22% (inactive)	–
O=C(C1CC1)N1CCc2cc(Br)cc(S(=O)(=O)N3CCN(c4ccccc4F)CC3)c21	-21% (inactive)	–
COc1ccccc1C(c1nnnn1C(C)(C)C)N1CCN(Cc2ccccc2)CC1 (configuration not stated)	-25.9% (inactive)	–
CCOC(=O)Cc1ccc(NC(=O)Nc2c[nH]c(=O)[nH]c2=O)cc1	-22% (inactive)	–
CC1(c2ccc(Cl)cc2Cl)NC(=O)N(CC(=O)Nc2cccnc2Cl)C1=O (configuration not stated)	-12% (inactive)	–
CC(C)NC(=O)N1CC[C@@]2(CCCN(C(=O)c3ccco3)C2)C1	0.86% (inactive)	–
O=C(CNCCC1=CCCCC1)Nc1ccccc1N1CCCCCC1	–	20.6 µM (active)
CC(=O)C[C@H](O)CC(=O)[C@@H]1OC(=O)[C@@H](C)C/C=C\Cc2ccccc21	1.45% (inactive)	–
O=c1[nH]c(NCCO)nnc1Cc1ccc(Cl)cc1	0.596% (inactive)	–
CCC(NC(=O)C1CCCC1)c1ccc(C)cc1 (configuration not stated)	-15.1% (inactive)	–
O=C(O)C1=C[C@H](c2cccs2)C[C@H](OCCCCO)O1	1.58% (inactive)	–
CC(C)C[C@@H]1COc2cc(N3CCC[C@@H]3CO)ccc2S(=O)(=O)N1	-16.9% (inactive)	–
Cc1ccc(C2CC(c3cccc(C)c3)n3nc(N)nc3N2)cc1 (configuration not stated)	-24.1% (inactive)	–
CCCNC(=O)C1(C)CCCN(C(=O)c2cccc(OC(C)=O)c2C)C1 (configuration not stated)	-1.02% (inactive)	–
COc1cccc(/C=C(/CC(=O)Nc2ccc(N3CCOCC3)cc2)c2nc3ccccc3s2)c1	-5.64% (inactive)	–
CCCNC(=S)N1CCC(NC(=O)c2ccc(OC)cc2)CC1	-5.72% (inactive)	–
O=C(c1ccco1)N1CCN(C(=O)C2CC(c3ccc(F)cc3)=NO2)CC1 (configuration not stated)	-27.3% (inactive)	–
CC(C)C[C@@H](NC(=O)[C@H]1CCCN1C(=O)Cc1ccccc1)C(N)=O (PhAc-[dP]-[dL]-NH2)	-1.96% (inactive)	–
COC(=O)c1cccc(N(CC(=O)NCC2CCCO2)C(=O)CCC(=O)Nc2cc(C)on2)c1 (configuration not stated)	12.7% (inactive)	–
N#Cc1ccc(C(C(=O)NCc2ccccc2)n2c(=O)c(-c3ccco3)nc3ccccc32)cc1 (configuration not stated)	–	20.6 µM (active)
COc1ccnc(Oc2ccccc2)n1	28.3% (inactive)	–
CN1C(=O)/C(=C/c2ccc(C(=O)NC3CCCC3)cc2)Oc2ccccc21	–	13 µM (active)
Cc1cccc(Cn2c(=O)n(CCC(=O)NCCc3ccc(Cl)cc3)c(=O)c3sccc32)c1	-3.17% (inactive)	–
CC1(c2ccc3ccccc3c2)NC(=O)N(CC(N)=O)C1=O (configuration not stated)	2.31% (inactive)	–
Cc1c(NC(=O)/C=C/C(=O)O)cccc1[N+](=O)[O-]	-18.6% (inactive)	–

Compound	activity change, negative = growth inhibition	Potency
CCC(=O)c1c[nH]c(C(=O)NCC2CCCO2)c1 (configuration not stated)	-0.0051% (inactive)	–
Cc1ccc(C(=O)COC(=O)c2cccc(N3C(=O)c4c(C)nc5ccccc5c4C3=O)c2)cc1C	1.34% (inactive)	–
CCn1c(CC(=O)Nc2ccccc2)nnc1SCC(=O)N1CCOCC1	7.88% (inactive)	–
CCC1(C(=O)c2ccccc2)C(c2cccc([N+](=O)[O-])c2)C1(C(=O)OC)C(=O)OC (configuration not stated)	–	23.1 µM (active)
Cc1ccc(S(=O)(=O)Oc2ccc(/C=N/NC(=O)c3c(Cl)cnn3C)cc2)cc1	-25% (inactive)	–
CCCCc1nc(SCC(=O)Nc2nnc(C(C)C)s2)n[nH]1	-21.8% (inactive)	–
Cc1ccc2nc(CNC(=O)c3ccccc3)[nH]c2c1	9.98% (inactive)	–
CCCn1nnnc1NCc1ccc(CC)cc1	-1.3% (inactive)	–
Cn1c2ccccc2c(=O)c2c(O)cccc21	1.89% (inactive)	–
COc1ccc(-c2nnc(SC(C)C(=O)NC3CC3)o2)cc1 (configuration not stated)	-0.623% (inactive)	–
COC(=O)C1=C(C)Nc2ncnn2C1c1ccco1 (configuration not stated)	4.8% (inactive)	–
COc1ccccc1CCNC(=O)CN1C(=O)NC2(CCCC2)C1=O	-0.37% (inactive)	–
COc1ccccc1C1CN(CCNC(=O)C2=CCCC2)Cc2ccccc2O1 (configuration not stated)	-9.51% [at 9.04 µM] (inactive)	–
O=C(c1cccc(Br)c1)N1CCN(C2=NS(=O)(=O)c3ccccc32)CC1	3.46% (inactive)	–
CN(C)c1ccc(C(CNC(=O)c2ccc(F)cc2)c2c[nH]c3ccccc23)cc1 (configuration not stated)	–	18.4 µM (active)
O=C1CCCN1C(=O)COc1ccc([N+](=O)[O-])cc1	10.3% (inactive)	–
CC(C)(C)NC(=O)NC(=O)COC(=O)C1(C)CC1(Cl)Cl (configuration not stated)	-3.94% (inactive)	–
Cc1ccc(S/C(=N\S(=O)(=O)c2ccc(Cl)cc2)c2ccccc2)cc1	–	14.6 µM (active)
O=Nc1c(O)cc(O)c2ccccc12	2.19% (inactive)	–
CCOC(=O)[C@]12CCC=C1N(Cc1ccccc1)C(=O)[C@H](CC(=O)N1CCCC1)C2	-15.5% (inactive)	–
O=c1[nH]c(CN2CCOCC2)nc2cc(Cl)ccc12	-0.49% (inactive)	–
CCN(C(=O)CSc1cccc[n+]1[O-])c1ccccc1	-16% (inactive)	–
NC(=O)c1ccc(NC(=O)COC(=O)c2c3c(nc4ccccc24)/C(=C\c2ccc4c(c2)OCO4)CCC3)cc1	–	11.6 µM (active)
CCC(C)c1ccc(NC(=O)COC(=O)C2CCCC2)cc1 (configuration not stated)	8.46% (inactive)	–
O=C(Nc1cccnc1Oc1ncnc2cc(Cl)ccc12)c1ccc(F)cc1	8.31% (inactive)	–
Cc1cc(C)c(C2C3=C(Nc4c2c(C)nn4-c2ccccn2)c2ccccc2C3=O)c(C)c1 (configuration not stated)	–	13 µM (active)

Compound	activity change, negative = growth inhibition	Potency
CN(CC(=O)NC(=O)Nc1ccccc1F)Cc1ccccc1	-15.6% (inactive)	–
COc1ccc(C)cc1S(=O)(=O)N1CCN(S(=O)(=O)c2cc(C(=O)O)ccc2C)CC1	-0.611% (inactive)	–
COc1ccccc1NS(=O)(=O)c1ccc(C(=O)N2CCN(c3ccccc3O)CC2)cc1	–	18.4 µM (active)
Cc1occc1C(=O)Nc1cccc(S(=O)(=O)N2CCOCC2)c1	-9.7% (inactive)	–
CSc1cccc(NC(=O)CN2C(=O)COc3ccc(S(=O)(=O)N4CCOCC4)cc32)c1	-17.9% (inactive)	–
COc1ccccc1CCC(=O)NNC(=O)c1ccncc1	15.3% (inactive)	–
CCOC(=O)C1CCN(C(=O)Cn2nc(C)c3c(C)n(-c4ccccc4)nc3c2=O)CC1	-18% (inactive)	–
CN(C)c1cc[n+](Cc2ccccc2)cc1	–	0.58 µM (active)
Cc1ccc(NC(=O)COC(=O)C2CC2)cc1S(=O)(=O)N1CCOCC1	-2.36% (inactive)	–
CCC(C)N(C(=O)CSc1ncnc2c1cnn2-c1ccccc1)C1CCS(=O)(=O)C1 (configuration not stated)	-31.3% (inactive)	–
CCCc1nc2ccccc2c(C(=O)OCc2nnc(-c3cc(OC)c(OC)c(OC)c3)o2)c1CC	–	16.4 µM (active)
COC(=O)c1cc(NC(=O)c2cccnc2)ccc1N1CCOCC1	6.29% (inactive)	–
Cc1ccc(N2C(=O)CN=C2Nc2nc(C)cc(C)n2)cc1	-2.45% (inactive)	–
Cc1cc(=O)n2nc(N3CCCC(C(=O)NCc4cccc(Cl)c4)C3)sc2n1 (configuration not stated)	-1.83% (inactive)	–
S=C(NCc1ccco1)Nc1ccc2c(c1)OCCO2	-11.7% (inactive)	–
CC(C)CC(=O)Nc1nnc(S(=O)(=O)N(C)c2ccc(Cl)cc2)s1	–	inactive and 146 nM (active)
O=C(NN1C(=O)C2C3C=CC(C4CC34)C2C1=O)c1ccc(Cl)cc1 (configuration not stated)	-0.451% (inactive)	–
O=c1n(Cc2cccc(C(F)(F)F)c2)c2ccccc2c2nc(-c3ccccc3)nn12	–	23.1 µM (active)
CN(C)C(CNC(=O)c1cc2ccccc2o1)c1ccccc1 (configuration not stated)	-8% (inactive)	–
CCn1nc(C(=O)NNC(=O)C2CSC3(C)CCC(=O)N23)c2ccccc2c1=O (configuration not stated)	0.936% (inactive)	–
Cn1cnc(S(=O)(=O)Nc2ccc3c(c2)OCCO3)c1	-11.7% (inactive)	–
CC(C)(C)C1CCc2c(sc(NC(=O)c3ccccc3F)c2C(=O)N2CCCCC2)C1 (configuration not stated)	–	16.4 µM (active)
CC1=C(C(=O)N2CCOCC2)CC(CC(=O)NCc2cccc3ccccc23)C(=O)N1CCC1=CCCCC1 (configuration not stated)	-11.8% (inactive)	–
COc1ccccc1C(=O)Nn1cnnc1	21.2% (inactive)	–
Cc1cccc(NS(=O)(=O)c2cc(Cl)ccc2Cl)n1	16.8% (inactive)	–
CCOC(=O)C1=C(CN2CCc3ccccc32)NC(=O)NC1c1cc(C)ccc1C (configuration not stated)	–	17.8 µM (active)

Compound	activity change, negative = growth inhibition	Potency
COc1ccc(C2/C(=C(/O)c3ccc(OC(C)C)cc3)C(=O)C(=O)N2CCCN2CCOCC2)cc1 (configuration not stated)	-2.53% (inactive)	–
NC(=O)C1CCN(C(=O)c2ccc3c(=O)n(Cc4cccc(Br)c4)c(=S)[nH]c3c2)CC1	-0.901% (inactive)	–
CCc1cccc(NC(=O)CCC(=O)O)c1	-0.994% (inactive)	–
O=C(NCCCn1ccnc1)C(=O)c1cn(CC(=O)N2CCCCCC2)c2ccccc12	0.0855% (inactive)	–
CCN1C(=O)[C@H]2[C@@H](c3ccc(C(F)(F)F)cc3)N[C@]3(CCCN(Cc4ccc(Br)cc4)C3=O)[C@H]2C1=O	–	13 µM (active)
CNC(=O)c1ccc(NC(=O)c2cccc(C(F)(F)F)c2)cc1	11.5% (inactive)	–
Cc1cc(C(=O)NCCc2ccc(Cl)cc2)c(C)o1	-13.7% (inactive)	–
COc1cccc(Cn2c(=O)cnc3cncnc32)c1	–	1.46 µM (active)
CC(C)=CCCC1(C)C=Cc2c(ccc3c2[nH]c2cc(O)c(C)cc23)O1 (configuration not stated)	–	16.4 µM (active)
COc1ccc(C(=O)COC(=O)c2ccc3ccccc3n2)cc1	–	20.6 µM (active)
O=C(CSc1n[nH]c(-c2cccnc2)n1)Nc1ccc(Cl)cc1	-6.52% (inactive)	–
CCOC(=O)C1CCN(C(=O)COc2cc(C)c(Br)c(C)c2)CC1	-20.6% (inactive)	–
COc1cc(F)c(C2=CC(=O)CC(C)(C)C2)cc1F	-23.9% (inactive)	–
CN1C2CCC1CC(NC(=O)c1ccc([N+](=O)[O-])cc1)C2 (configuration not stated)	-12.4% (inactive)	–
O=C(NC(CC(=O)N1CCN(c2ccccc2)CC1)c1ccccc1)c1ccccc1Cl (configuration not stated)	1.37% (inactive)	–
CC(C)C(NC(=O)c1c(F)cccc1F)C(=O)NCc1ccncc1 (configuration not stated)	–	inactive
CC(=O)Nc1ccc(NC(=O)CCN2C(=O)C3CC=CCC3C2=O)cc1 (configuration not stated)	-8.73% (inactive)	–
CCNc1ncc2nc(CCc3ccccc3)c(=O)n(-c3ccc(OC)cc3)c2n1	9.73% (inactive)	–
O=C(C1CC(=O)N(c2ccc(Br)cc2)C1)N1CCCC1 (configuration not stated)	-5.65% (inactive)	–
O=C(NCCCN1CCOCC1)c1cn(-c2ccccc2)nc1-c1ccc(F)cc1	-15.7% (inactive)	–
O=C(N/N=C/c1ccoc1)c1ccc(Cl)cc1Cl	-6.06% (inactive)	–
COC(=O)[C@@H]1C[C@@]2(O)[C@@H](O)[C@@H](O)[C@@H](O)C[C@H]2N1Cc1ccc(C)s1	-25% (inactive)	–
CN(C)c1ccc2c(=O)[nH][nH]c(=O)c2c1	8.58% (inactive)	–
Cc1cc[n+](C2CCCCC2)cc1	–	15.8 µM (active)
